Measurements from ChEMBL document CHEMBL4513216, “Probing the Open Global Health Chemical Diversity Library for Multistage-Active Starting Points for Next-Generation Antimalarials” (ACS Infect Dis, 2020).
The whole screen tested about 68,000 compounds, of which about 2,700 (4%) showed an effect of 50% or more. What follows is part of a selection rich in strong results, with near analogues and random picks from the rest.

system: Plasmodium berghei; test: Screen against P. berghei liver stage (PbLuc), transformed with Luciferase, at 2uM; assay type: functional, HepG2; settings: tested at 2 uM

| SMILES | INHIBITION [%] |
| --- | --- |
| CSc1ccc(NCC(=O)NCC(=O)N2CCCC2)cc1F | -30.18 |
| Cc1nc(CCNC(=O)NC2CCCc3c2cnn3CCO)cs1 (stereo not given) | -47.76 |
| CN(Cc1cncnc1)[C@@H]1CN(Cc2ccco2)C[C@@H]2CCCO[C@@H]21 | -37.2 |
| Cn1c2ncccc2c(=O)n1CC(=O)NCCC1=CCCCC1 | 54.49 |
| NC(=O)c1cccc(CN2CCc3c(ncn3C3CC3)C2)c1 | 11.95 |
| CC(C)n1[nH]c(=O)c2c1NC(=O)CSC2c1cccc(OCC(N)=O)c1 (stereo not given) | 9.29 |
| Cc1ccn2ncc(C(=O)N3CCCC(n4ccnc4C)C3)c2n1 (stereo not given) | 56.02 |
| Cc1ccc(CN2Cc3ccnn3CC(COCc3cccnc3)C2)o1 (stereo not given) | 49.25 |
| CN1CCN(C(=O)C2CCN(c3cccnn3)CC2)CC1 | 54.49 |
| CC(=O)NC[C@H]1C[C@@H]2CCN1C[C@@H]2c1cc(-c2cccs2)nn1C | 35.89 |
| Cc1ccccc1-c1noc(CNc2ccc(F)cc2OCCO)n1 | 20.77 |
| O=C(c1cncs1)N1CCOCC(Cc2ccccn2)C1 (stereo not given) | -11.3 |
| Cc1ccc(C(=O)N2CCN(Cc3ccc(C#N)cc3)CC2)n1C | 28.18 |
| CC1CCCN(Cc2csc(-c3ncccn3)n2)CC1 (stereo not given) | 53.03 |
| O=C(c1c[nH]cn1)N1CCC(F)(F)C2(CCN(c3ncccn3)C2)C1 (stereo not given) | 38 |
| COCC(NC1CCSCC1)c1ccnn1C (stereo not given) | 27.55 |
| COc1cccc(CNCc2c(C)nn(C)c2N(C)C)c1 | -32.89 |
| COc1cc(N2CCN(Cc3ccsc3)C(CCO)C2)nc(N)n1 (stereo not given) | 39.92 |
| COc1ccc2c(c1)CCCC2CC(=O)O (stereo not given) | -36.72 |
| CN1CCCCC1CCC(=O)NCCCn1ncc2ccccc21 (stereo not given) | 28.19 |
| COc1ccccc1CN1CCC(c2nn(CCN)c3nccnc23)C1 (stereo not given) | -6.04 |
| CC(=O)NCc1cc2n(n1)CCN(Cc1ccccc1OC(F)(F)F)C2 | 27.52 |
| CS(=O)(=O)N1CCO[C@@H]2CN(C(=O)Cc3cccs3)CC[C@@H]2C1 | 20.87 |
| COc1cc(C)nc(N2CCN(C(=O)CCc3cscn3)CC2)n1 | -8.58 |

| SMILES | INHIBITION [%] |
| --- | --- |
| O=C(N[C@@H]1CNCCC[C@H]1O)c1ccc(OCCN2CCOCC2)cc1 | 36.99 |
| CC(=O)N[C@@H]1CN(C(=O)c2csc(C(C)C)n2)C[C@H]1C(C)C | 3.62 |
| Cc1ncsc1CNC(=O)N1CCN(Cc2ccccc2)C[C@H]1C | 37.41 |
| Clc1ccc(C2(CNC3=NCCN3)CCCC2)cc1 | 6.85 |
| COc1ccc(F)cc1CN1CCN(Cc2nccn2C)C(C)C1 (stereo not given) | -49.85 |
| COCCN1C=NC2(CCC(C(=O)Nc3ccc(C)cc3)CC2)C1=O (stereo not given) | -76.06 |
| Nc1nccc(NCc2cc3n(n2)CCCN(C(=O)C2CCC2)C3)n1 | 4.47 |
| Nc1nccnc1C1CN(C(=O)c2ccnnc2)CCO1 (stereo not given) | 27.39 |
| O=C1CC(c2ccc(O)cc2)c2c(n3ccsc3nc2=O)N1 (stereo not given) | 37.87 |
| Cc1ccc(C(=O)N2CCn3cc(CN(C)Cc4ccco4)nc3C2)o1 | -40.76 |
| O=C(Nc1ccc(-c2nc3c([nH]2)CCNC3)cc1)N1CCCC1 | -15.03 |
| Cn1cc(CN2CCC3(CCN(c4cnn(C)c4)C3=O)C2)cn1 (stereo not given) | 13.61 |
| c1cnc2[nH]c(C3CCNCC3)c(CN3CCOCC3)c2c1 | 26.98 |
| CNc1cc(C)nc(C2CN(Cc3cncs3)CCO2)c1 (stereo not given) | -29.68 |
| CCc1cnc(CN(C)C2CCN(Cc3nnc(C4CC4)n3C)C2)o1 (stereo not given) | -11.16 |
| CN1CCC(c2nc3ccc(-c4cccc(F)c4)cn3n2)CC1 | 20.41 |
| CC(C)c1nc(C2CCCN(C(=O)CCn3cncn3)C2)no1 (stereo not given) | 64.16 |
| c1ncn(CC2CCCCN2Cc2noc(C3CC3)n2)n1 (stereo not given) | 62.13 |
| Cc1cccc(C(=O)Nc2ccc(OC3CCN(C)CC3)cc2)c1 | 11.63 |
| CC(C)c1nnc(CN(C)Cc2ccccc2-c2ccccc2)o1 | 20.63 |
| O=C(CN1CC(c2nc(C3CC3)no2)C1)N1CCOCC1 | 56.9 |
| CCn1cc(NC(=O)NCC(O)c2ccccc2)cn1 (stereo not given) | 20.28 |
| COc1cccc(CCC2CCCN(C(=O)c3ccc(OC)o3)C2)c1 (stereo not given) | 38.67 |
| CC1CCN(S(=O)(=O)c2cccn(CC(=O)NC3CCCC3)c2=O)CC1 | -1.71 |

| SMILES | INHIBITION [%] |
| --- | --- |
| COc1coc(CN2CCCC(CCc3ccc(F)cc3)C2)cc1=O (stereo not given) | 30.44 |
| COc1nn(C)c2c1CCCN(S(=O)(=O)c1cccc(F)c1)C2 | 52.47 |
| CCn1ccc2cc(NC(=O)CC3CCCO3)ccc21 (stereo not given) | -73.93 |
| CC(C)OCCSCc1nnc(-c2cccc(F)c2)o1 | 55.39 |
| Cc1nc(C2CCCN(C(=O)c3cccc4c3OCO4)C2)no1 (stereo not given) | 27.31 |
| CCOC(=O)N1CCN(c2nc(N)c3ccccc3n2)CC1 | -12.08 |
| O=C(CO)N1CCCC2(CCN(c3ccsc3)C2=O)C1 (stereo not given) | 55.21 |
| CC(Cc1ccc2c(c1)OCO2)c1cn(CCN2CCCC2)nn1 (stereo not given) | 69.71 |
| CNC(=O)[C@H]1C[C@@H]2CCN(CCc3ccccc3)C[C@@H]2O1 | 21.77 |
| Cc1ccc(-n2ccnc2-c2cn(C3CCNCC3)nn2)c(Cl)c1 | 36.26 |
| CCC(C)N(Cc1ccsc1)C(=O)c1ccc(CO)cc1 (stereo not given) | 52.98 |
| CC(C)N1CCO[C@H]2CN(C(=O)c3ccoc3)C[C@H]21 | -17.23 |
| O=C(CCc1ccc(O)cc1)N1CCC(Cc2ccc(CO)cc2)C1 (stereo not given) | 11.28 |
| CCn1cc(CN2CCCN(C(=O)C3=NN(C)C(=O)CC3)CC2)cn1 | 59.73 |
| Cc1ncccc1C(=O)Nc1cccc(Cn2ccccc2=O)c1 | 45.67 |
| COCCN1CCC(CNC(=O)C2(c3cc(C)cc(C)c3)CCC2)C1 (stereo not given) | -36.13 |
| CCOCCN1CCN(Cc2nnc(C3CC3)o2)CC1C (stereo not given) | -19.75 |
| CCCc1noc(CCCC(=O)N2CCCC2c2cnn(C)c2)n1 (stereo not given) | 54.99 |
| CN(Cc1ccccc1)C1(C(=O)NCC(N)=O)Cc2ccccc2C1 | 6.39 |
| CN(C)C(=O)Cc1ccccc1NCc1noc(-c2ccccc2)n1 | 22.19 |
| O=C(Cn1cc(-n2cccc2)cn1)NCC1CCC1 | -28.99 |
| CC(C)(CO)CCCNC(=O)NC1(C)Cc2ccccc2C1 | 29.87 |
